# Vaccinia mCherry = qHTS for Stage-Specific Inhibitors of Vaccinia Orthopoxvirus: mCherry Reporter Primary qHTS | 310,000 compounds, 0.63% hits | Potency, µM (series often up to 36.5 µM), actives largely listed as inhibitors | Vaccinia virus mCherry reporter infection, fluorescence | AID 720579, 2013; calls by dose curve; tested in A549 cells; further: nearly all actives have a fitted effect of over 35% in size
# VACV Venus inh = qHTS for Stage-Specific Inhibitors of Vaccinia Orthopoxvirus: Venus Reporter Primary qHTS | Potency, µM (highest dose often 36.5 µM), most hits filed as inhibitors | 330,000 compounds, 0.46% hits | Vaccinia virus Venus reporter expression, fluorescence; calls by dose curve; tested in A549 cells; further: nearly all actives have a fitted effect of over 30% in size
# HCMV antiviral = qHTS Assay for inhibitors of the human cytomegalovirus (HCMV); HFF cells, HCMV-luciferase reporter, 72 h; active compounds read low; activity change, negative = inhibition, % at 57.5 µM; AID 1259415, 2018; 410,000 compounds, 4.5% hits; in the data active means activity change below about -60%; inconclusive means no clear call, values can overlap the other calls; inactive means above about -39%
#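 Two-dose cell screen: HFF monolayers treated with compounds and infected with luciferase-expressing HCMV at 1 PFU/cell, 72 h at 37C, then lysed for luciferase measurement.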
# FMDV antiviral = High Throughput Screening for Foot and Mouth Disease Virus Antivirals | FMDV antiviral cell-based qHTS | Potency, µM (series often up to 57.9 µM), usual class: inhibitors | 410,000 compounds, 1.2% hits | AID 1159524, 2015; calls by dose curve; tested in HEK293T cells; further: read-out not given here; nearly all actives have a fitted effect of over 45% in size
# HCV inhibitor = qHTS Assay for Inhibitors of Hepatitis C Virus (HCV) | Huh7.5.1 HCVcc-Cre infection, luciferase reporter, 44 h | Potency, µM (top dose mostly 41.8 µM), usual class: inhibitors | 340,000 compounds, 3.4% hits
#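 Whole-lifecycle infectious HCVcc-Cre system; cells 1,000/well, compound then virus (~0.5 moi) added 4 h after plating, 44 h culture. Luciferase read 15 sec following 15 min substrate incubation, room temp.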
# Sm TGR inh = qHTS Assay for the Inhibitors of Schistosoma Mansoni Peroxiredoxins | Schistosoma mansoni thioredoxin glutathione reductase (TGR), Q962Y6 | purified TGR, DTNB reduction, TNB absorbance 405 nm | Potency, µM (highest dose often 114 µM), hits mostly inhibitors | 360,000 compounds, 3% hits | AID 485364, 2010; further: nearly all actives have a fitted effect of over 60% in size
#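 TGR 20 nM + NADPH 100 uM (dispensed conc.), cpd preinc 15 min RT; start with NADPH (500 uM addition) then DTNB (15 mM addition). Kinetic TNB absorbance, 405 nm filter. Four-parameter Hill fit across titration.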
# Hits are given with their value; . = inactive; ? = inconclusive; / = not tested or not shown; [ ] = another dose, or the depositor's remark. Only some compounds are listed: those with a hit (about 9.3% of all), similar ones and a draw of the others. Unless noted, the call rests on the fitted dose curve; in most records, active means well fitted curve in the direction sought with a large enough effect; inconclusive means small, poorly fitted or top-dose-only effect, or another doubt; inactive means no such curve, though single readings can be large; an effect the other way counts as inactive or inconclusive.
SMILES,Vaccinia mCherry,VACV Venus inh,HCMV antiviral,FMDV antiviral,HCV inhibitor,Sm TGR inh
COc1ccc(CCNCc2cc(OC)cc(OC)c2)cc1,.,.,.,.,/,/
CCNc1nc(NCC)n2c(SC(C(=O)Nc3cc(Cl)cc(Cl)c3)c3ccccc3)nnc2n1 (centres undefined),.,.,-101.0,.,?,.
O=C(c1cccs1)N1CCC2(O)CCCCC2C1c1ccc(F)cc1 (centres undefined),.,.,.,.,.,.
c1cncc(CNc2ncnc3sccc23)c1,.,.,.,?,.,.
Cc1ccc(C(=O)Nc2ccc3ccccc3n2)cc1,.,.,-102.2,.,.,.
c1nc(N2CCNCC2)c2sc3nc(N4CCOCC4)c4c(c3c2n1)CCC4,/,/,/,/,/,.
Cc1ccccc1-c1nc(CS(=O)CC(=O)NC2CC2)c(C)o1 (centres undefined),/,/,.,.,?,?
COc1ccc(CCNC(=O)c2cnn(-c3cccc(C)c3)c2C2CCNCC2)cc1OC,.,.,.,.,/,.
CCOc1cc(/C=C2\C(=O)ON=C2c2ccccc2)cc(Br)c1O,.,.,.,11µM,.,1.4µM
Cc1cc(C)cc(NC(=S)N2CCC(c3nc4ccccc4s3)CC2)c1,.,.,-85,/,.,.
Cc1ccc(S(=O)(=O)N2CCC(C(=O)NNC(=O)c3ccccc3O)CC2)cc1C,?,?,.,.,?,.
COc1ccccc1CN1CCCC2(CCN(S(=O)(=O)c3ccccc3)CC2)C1,/,/,/,.,/,/
COc1ccc(NC(=S)Nc2ccc(N(C)C(C)=O)cc2)cc1,.,.,-98,.,.,.
O=c1[nH]c2cc3c(cc2cc1CN(Cc1cccs1)Cc1nnnn1Cc1ccco1)OCCO3,.,.,.,.,.,11.2µM
COc1cc(C)ccc1OCCSc1nc2ccc(NC(=O)c3ccc(F)cc3)cc2s1,.,.,.,?,/,.
CCOC(=O)/C=C/c1cnn(-c2ccccc2)c1,.,.,.,.,.,.
Cc1ccc(S(=O)(=O)CCC(=O)c2cccc([N+](=O)[O-])c2)cc1,.,.,.,25µM,?,?
O=S(=O)(O)c1cc(O)c2c(O)c(N=Nc3cc(Cl)ccc3O)c(S(=O)(=O)O)cc2c1,.,.,/,12.6µM,.,.
COc1cc(C2C(C#N)=C(N)Oc3c2ccc2ccccc32)ccc1OCC(=O)Nc1ccc(C)cc1 (centres undefined),?,.,.,?,2µM,.
Cc1cc(O)cc2c1C1CCC3(C)C(O)CCC3C1C=C2 (centres undefined),4.5µM,?,.,.,?,/
CCOC(=O)C(=O)c1c(C)cc2ccccn12,/,/,.,.,.,.
O=C(NCCCN1CCN(c2cccc(Cl)c2)CC1)c1nc(-c2ccncc2)no1,/,/,.,?,?,.
CC(=O)c1cccc(-c2csc3ncnc(Sc4nnnn4C)c23)c1,/,/,?,35.5µM,/,/
CC1CCN(C(=O)Cn2cc(SCC(=O)NCc3ccccc3)c3ccccc32)CC1,.,.,-85,.,/,.
O=S(=O)(c1ccc(Nc2ccc(-c3ccc4c(c3)OCCO4)nn2)cc1)N1CCCC1,.,?,.,/,?,.
SMILES,Vaccinia mCherry,VACV Venus inh,HCMV antiviral,FMDV antiviral,HCV inhibitor,Sm TGR inh
CC1CCOC2(O1)C(=O)N(CN1CCN(c3cccc(Cl)c3)CC1)c1ccccc12 (centres undefined),.,.,.,.,.,.
CC1CCCN(c2c([N+](=O)[O-])c(=O)oc3ccccc23)C1 (centres undefined),/,/,.,.,.,.
O=C1ON=C(c2ccc(Cl)cc2)/C1=C/c1ccc(O)cc1,.,.,-100,13µM,?,22µM
Cc1cccc(NC2=NC(C)(C)N=C(N)N2)c1C,.,.,.,.,.,.
CNc1nc2cnc(Nc3ccc(C(F)(F)F)cc3)cc2n1-c1cc(OC)c(OC)c(OC)c1,/,/,.,/,/,/
COc1cccc(NC(=O)CN(C)C(=O)CCNC(=O)c2ccccc2Cl)c1,.,.,.,.,.,.
OC(CNc1ncnc2sccc12)c1ccccc1 (centres undefined),.,.,?,.,3.2µM,.
CC(=O)Nc1ccc(S(=O)(=O)NCCC(=O)N2CCN(C(c3ccccc3)c3ccccc3)CC2)cc1,.,.,?,?,.,.

# Bioassay records deposited in PubChem BioAssay by National Center for Advancing Translational Sciences (NCATS).
